# Unmarked numbers belong to inactive results.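 How the source made its calls: active = MAPPIT score above the 99th percentile of random reference set scores in the same batch; inactive = at or below it.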
# B1: CG5532 (protein)
# chain: MPVDWFGYVYAATVAAGGIMGYAKAGSIPSLGAGLAFGALLGYGAHLNSQDTPRPLLQLGTSLFLAGLMGARWNRSGKLMPAGMVCMLSVAALVKNLATYNRYLMPAGTKAP
# B2: MP1 (protein)
# chain: MEPHFFFTVLWMLLMGTSSTYAQEIFGYCRTPDENSGTCINLRECGYLFELLQSEEVTEQDRRFLQASQCGYRNGQVLEKHFCFTNVQICCANSRMRNQQPQWGNHPQPTQTTKPTKRSGTKLLPMAPNCGENFGDRVVGGNETTKREFPWMALIEYTKPGNVKGHHCGGSLINHRYVLTAAHCVSAIPSDWELTGVRLGEWDASTNPDCTVGKNGRRDCNEPYVDYPVEERIPHPQYPGNSRDQLNDIALLRLRDEVQYSDFILPVCLPTLASQHNNIFLGRKVVVAGWGRTETNFTSNIKLKAELDTVPTSECNQRYATQRRTVTTKQMCAGGVEGVDSCRGDSGGPLLLEDYSNGNSNYYIAGVVSYGPTPCGLKGWPGVYTRVEAYLNWIENNVRA
# B3: okr (protein)
# chain: MRRSLAPSQRGPLRPESRHSFTPPLLKKNKRSCQQELEREQELDRRRLGALRDASNTSELPLPIRFTANSEYELAIAKVLARKFKVPMDNYVPDYGGKRVLGVRRCISRRPLHDPMACNALVLFHPPAYTEHERMGMDPTKVLVHVVVDPLLSNILRPHQREGVRFMYECVEGKRGNFNGCIMADEMGLGKTLQCVTLVWTLLRQGPECKPTINKAIVVSPSSLVKNWEKEFTKWLHGRLLCLPMEGGTKENTIRALEQFSMTSARLGTPVLLISYETFRIYAEILCKYEVGMVICDEGHRLKNSDNLTYQALMGLKTKRRVLLSGTPIQNDLTEYYSLVNFVNPEMLGTAAVFKRNFESAILRGQNTDSTEQERQRAIEKTQELIGLVDQCIIRRTNQILTKYLPVKFEMVICAKLTAIQLELYTNFLKSDQVRRSLADCNEKASLTALADITTLKKICSHPDLIYEKLTAREKGFENSQNVLPSNYKPKDLNPELSGKFMLLDFMLAAIRAEGNDKVVLISNYTQTLDLFEQLARKRKYGFVRLDGTMSIKKRSKVVDRFNDPESDSFLFMLSSKAGGCGLNLIGANRLFMFDPDWNPANDEQAMARVWRDGQKKPCYIYRLVASGSIEEKILQRQTHKKSLSSTIIDNNESAEKHFTRDDLKDLFTFDANILSDTHDKLKCKRCVQNIQMKPPPEDTDCTSHLSQWYHCSNNRGLPDNILAQAWMDCKCVSFVFHHRSQAQEIVPSAEEEATDQPEEKPESRKRSSTPASDDSADEDFRGF
# B4: CG2678 (protein)
# chain: MMHSAKNVCRTCMDETGTLVDIFANVRDPVLDEPEMSLSHILARCTERPVKRGDLLPQFICVSCVLAVQNAFRFKWQSEQSYQHFFRVLNQSGAPENQVHLAACNGDKNQIINQKMQLKSDRQQDTQQMTKTQKPDDDLSQKQTLQAKLQEGNIDGPPESFTLHPRKRTCRTEEQADMIPKEATRSTKMICDADGYYNCPHCSKRFCSQTQLRTHITDLCNRCPYCPRTYMQKSNLKRHLRNHLSKPAHKCFHCSKAFMRKDHLKRHLRTHDSDGPLSCSQCSAVFIEHVQLEIHRREHKQRPGSSKSESTKDPDSDDSDQAQDLKPKWTKNTFNGTCSIPPMLKPKPICDICQKKFSSVYALKRHMLTHNRQHHLKKCTYCSEEFKTEKHLKRHERGHMGDLFRCEFCSLVFVDVNYLRKHKKRIHSNNVIAM
# B5: Pdi (protein)
# chain: MKFLICALFLAASYVAASAEAEVKVEEGVLVATVDNFKQLIADNEFVLVEFYAPWCGHCKALAPEYAKAAQQLAEKESPIKLAKVDATVEGELAEQYAVRGYPTLKFFRSGSPVEYSGGRQAADIIAWVTKKTGPPAKDLTSVADAEQFLKDNEIAIIGFFKDLESEEAKTFTKVANALDSFVFGVSSNADVIAKYEAKDNGVVLFKPFDDKKSVFEGELNEENLKKFAQVQSLPLIVDFNHESASKIFGGSIKSHLLFFVSREGGHIEKYVDPLKEIAKKYRDDILFVTISSDEEDHTRIFEFFGMNKEEVPTIRLIKLEEDMAKYKPESDDLSAETIEAFLKKFLDGKLKQHLLSQELPEDWDKNPVKVLVSSNFESVALDKSKSVLVEFYAPWCGHCKQLAPIYDQLAEKYKDNEDIVIAKMDSTANELESIKISSFPTIKYFRKEDNKVIDFNLDRTLDDFVKFLDANGEVADSEPVEETEEEEEAPKKDEL
# B6: Hel25E (protein)
# chain: MADNDDLLDYEDEEQTETTAVENQEAPKKDVKGTYVSIHSSGFRDFLLKPEILRAIVDCGFEHPSEVQHECIPQAVLGMDILCQAKSGMGKTAVFVLATLQQLEPSDNNTCHVLVMCHTRELAFQISKEYERFSKYMPTVKVAVFFGGMAIQKDEETLKSGTPHIVVGTPGRILALIRNKKLNLKLLKHFVLDECDKMLEQLDMRRDVQEIFRSTPHGKQVMMFSATLSKDIRPVCKKFMQDPMEVYVDDEAKLTLHGLQQHYVNLKENEKNKKLFELLDVLEFNQVVIFVKSVQRCVALSQLLTEQNFPAIGIHRGMTQEERLNRYQQFKDFQKRILVATNLFGRGMDIERVNIVFNYDMPEDSDTYLHRVARAGRFGTKGLAITFVSDENDAKILNEVQDRFDVNISELPEEIDLSTYIEGR
# B7: wda (protein)
# chain: MSLPSASNHAHAASPVYSNSNNNKSSASSKKTSSKNDLLRCAVGLLLKQKNYVSNERFRRSDFLLLQNKQQFAVNKMLDTDLHGGNSFTFSNVQVITNNQHTVDQQFGRFSQFVEAQAEPLRLEMKRFYGPMLCHFYLDLLKAREPRGAVELLRKYAHLVAPVDMYDAPPPTKINGCSTTANESTFNIRFAKEAQDTGDTELDYFMRLVQTLSGYTRLEAAESDDTVAHFRSSKYELHTTAVVVNRICAYLQRRGHVLIMNLLYTWLHVHIVENEQRAFSEDHLLGLTDDLEGEDGEDDVVSKPAVTLNTRGDIRPSKSLTEKSNRKRPAEEPNIMLETDIKQEVETDESAELSKLQLNIDACLDTLKSATEQILKSQVELPRFLRISERSRGLTSAHLDPSECHMLAGFDNSAVQLWQLNQSYCRGKSFYRRYPQKRCPWELNNCANQEEETDEDSSDEDVKCSEEERRERNRARHCKYADNSYNEYGGFQLRGHTKGVTDVRFSAHYPLMYSVSKDATMRCWRAHNLHCAAIYRSHNYPIWCLDESPVGQYVVTGSKDLSARLWSLEKEHALIIYAGHTQDVECVAFHPNGNYIATGSADHSVRLWCATSGKLMRVFADCRQAVTQLAFSPDGKMLAAAGEETKVRIFDLAAGAQLAELKDHSASISSLSWSTHNRHLATACSDGTLRLWDIKKLSPMSDNSSAGSSSSATTNRVLTVNSSCQRLVDVFYGTSKTLYCIGT
# B8: kdn (protein)
# chain: MSLYRISARKLSEAQKLPNVGAYVRMIAADGKSLRDVLAAKVPQEQERVKNFRKQHGATKMGETTIDMMYGGMRGIKALVTETSVLDADEGIRFRGLSIPECQKVLPAADGGTEPLPEGLFWLLLTGEVPTKSQVQQLSREWAERAALPQHVVTMLNNMPTTLHPMSQFAAAVTALNHDSKFAKAYSDGVHKSKYWEYVYEDSMDLIAKLPVVAATIYCNTYRGGKGSRSIDSSLDWSANFVKMLGYDNAPFTELMRLYLTIHSDHEGGNVSAHTVHLVGSALSDPYLSFAAGLNGLAGPLHGLANQEVLVWLRKLQKEAGNNPSEEQLKEYIWKTLKSGQVVPGYGHAVLRKTDPRYTCQREFALKHLPEDETFQLVSKIYKVVPPILTETGKVKNPWPNVDAHSGVLLQYYGMKEMNYYTVLFGVSRALGVLASLVWDRALGLPIERPKSFSTDLLVKMVQK
# B9: bin3 (protein)
# chain: MEKRLSDSPGDCRVTRSTMTPTLRLDQTSRQEPLPQQPDNGPAAAPGKSKSPTPLPGKSQAAQHHQFRAPQQQQGPKNRNKAWSKRQHKAGGKHNPSACVGASSGQAQSTGSSVIAATLLPTAASAHKADLENIQNIHNKNLTAGGGVNHHGNAGTAHHGGGGGAGAHHAAAGGHHHHHNTRLAQNAAAGGASGGGTIQMHKKMLRGHHHHVLCAGNNANHTCCLVTGCNGSSIGGVGVAGSGGATASAGGGGASCKEAQSCKDTSSLSGNSSIAGSAGAGNAVHYCCGRSKFFLPEKRLRKEVIVPPTKFLLGGNISDPLNLNSLQNENTSNASSTNNTPATTPRQSPITTPPKVEVIIPPNIHDPLHLLDPVDSMEYEKQLTSPMKRAGPGGGMLHHRQHHYRTRKNRKRRRFDSNNTSHAGDEGGVGSELTDEPPLPAATSSLAASPVAAPLNVGGSLLLSESAAPAPGETAEMGQQQEQAHVHSPQSASTTTTAAEMPTPTPTSAAAATATAEHKEQSAPAPTATSSPQRQQQHVAAAAEELPTPETSAAAETPAEEMLLSCSATSASLVASTLAERRASRDLRLDLSSTCYGVGGTGLSFGGSISSSVGSSFGGGGRKRKISESSTSQKSKKFHRHDAMDKIVSPVVPQPGAWKRPPRILQPSGARKPSTRRSTSVSESELLSPVEEQPPKQLPLIGVEIPRDDTPDLPDHGLGSPLSTTSGATSHTAGEQDSLAGVDISMGDTLGSGVVGKAPLTSSLMLEPAKIPPIKMLPKFRADGLKYRYGNFDRYVDFRQMNEFRDVRLQVFQRHVELFENKDILDIGCNVGHMTITVARHLAPKTIVGIDIDRELVARARRNLSIFVRIPKEEKLLEVKAEPTVDAKANIAVKDETSGAAHKKTRRGKRRRKVHQGIHHHHHHHHDLEQLQQQQKLNSLLVKPHEFFPISFPLTYGRIPRILSSSKSPNMLGNKNQFPANVFFRHTNYVLKDESLMASDTQQYDLILCLSVTKWIHLNFGDNGLKMAFKRMFNQLRPGGKLILEAQNWASYKKKKNLTPEIYNNYKQIEFFPNKFHEYLLSSEVGFSHSYTLGVPRHMNKGFCRPIQLYAKGDYTPNHVRWSDAYYPQTPYEAYRGIYATLPVHRMGGGGSSAGGSNSGHAQMLHLSSSSRSQNYDTPHYAGSASGSASCRQTPMYQPTYNPLETDSYQPSYDMEYLNHMYVFASPLYQTVWSPPASLRKSSSHTPVFGSVRDAELDGDGSGGGGSGGGSYHRHVYPPNDDTCSPNANACNAFNSIRDADTDDSNQLPGGSRRHVYATNCGESSSSPQVNHHDAVGEFVDGLMDDEQKSSTGGGTGGAAYCDLSDA
# How the values were obtained:
# Experiment in all cases: MAPPIT interaction score (arbitrary units); higher = stronger binary interaction signal, active = hit call of the paper
# CG17991 = conditions: MAPPIT configuration: N-C; pair source set: screen_4
# park = conditions: MAPPIT configuration: N-C; pair source set: screen_4
# CG2021 = conditions: MAPPIT configuration: N-N; pair source set: DPIM
# CG2772 = conditions: pair source set: RRS
# CG1971 = conditions: MAPPIT configuration: N-N; pair source set: Curagen_high_conf
# CG9986 = conditions: MAPPIT configuration: N-N; pair source set: Curagen_low_conf
# Mdr49 = conditions: MAPPIT configuration: N-N; pair source set: Lit-BS-16
# PAN3 = conditions: MAPPIT configuration: N-N; pair source set: Curagen_low_conf
# CG2852 = conditions: pair source set: Lit-BM-16
# CG2199 = conditions: MAPPIT configuration: N-N; pair source set: Curagen_low_conf
# Paics = conditions: MAPPIT configuration: N-N; pair source set: DPIM
# CG2991 = conditions: MAPPIT configuration: N-N; pair source set: RRS
# CG30349 = conditions: MAPPIT configuration: N-N; pair source set: Curagen_low_conf
# CG2017 = conditions: MAPPIT configuration: N-N; pair source set: screen_1
# 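Further: HEK293T cells with Epo stimulation, STAT-responsive firefly luciferase reporter, fold induction versus unstimulated cells divided by the larger fold induction of two negative controls lacking either bait or prey.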
binder,measurement,setting,value
B1,MAPPIT interaction score,CG17991,0.124
same,MAPPIT interaction score,park,0.413
B2,MAPPIT interaction score,CG2021,-0.105
B3,MAPPIT interaction score,CG2772; MAPPIT configuration: N-C,-0.364
same,MAPPIT interaction score,CG2772; MAPPIT configuration: N-N,-0.357
B4,MAPPIT interaction score,CG1971,-0.147
same,MAPPIT interaction score,CG9986,-0.191
same,MAPPIT interaction score,Mdr49,-0.0532
same,MAPPIT interaction score,PAN3,-0.0312
B5,MAPPIT interaction score,CG2852; MAPPIT configuration: N-C,-0.281
same,MAPPIT interaction score,CG2852; MAPPIT configuration: N-N,1.74
B6,MAPPIT interaction score,CG2199,-0.422
same,MAPPIT interaction score,Paics,1.6
B7,MAPPIT interaction score,CG2991,-0.317
B8,MAPPIT interaction score,CG30349,0.214
B9,MAPPIT interaction score,CG2017,0.262

# Source: the supplement of paper PMC10105736
